Source: the OligoGym collection

target: IFT52; test: pooled miR-30 sensor sort-seq; sequence = guide strand; settings: shRNA
Also: reference of the scale not given here.

Question: How did the sensor-assay potency score (higher = more potent) turn out when TTCTTCAGTACACTTATTGGTA was run?
Answer: Its sensor-assay potency score (higher = more potent) is -0.369.

Question: How did the sensor-assay potency score (higher = more potent) turn out when TATTCTTCTAGTAAAAAGTTAA was run?
Answer: The sensor-assay potency score (higher = more potent) was -1.44.

Question: For TTCATGTTTCACATTTAGCTGC, which sensor-assay potency score (higher = more potent) is on record?
Answer: The sensor-assay potency score (higher = more potent) was -0.162.

target: IGFBP3; test: as above; settings: shRNA

Question: Which sensor-assay potency score (higher = more potent) does the source give for TTGATGATGATTATCTTTGAAT here?
Answer: The sensor-assay potency score (higher = more potent) was -0.974.

Question: With ATCTGTGCTCTGAGACTCGTAG as the sequence, how does the sensor-assay potency score (higher = more potent) read?
Answer: Its sensor-assay potency score (higher = more potent) is -0.551.

Question: With TAGCATTTCCTGGAGCTGGCGG as the sequence, how does the sensor-assay potency score (higher = more potent) read?
Answer: Its sensor-assay potency score (higher = more potent) is -0.626.

Question: With TACTTATCCACACACCAGCAGA as the sequence, how does the sensor-assay potency score (higher = more potent) read?
Answer: Its sensor-assay potency score (higher = more potent) is -1.2.

Question: How did the sensor-assay potency score (higher = more potent) turn out when TTTCTTGATGATGATTATCTTT was run?
Answer: Its sensor-assay potency score (higher = more potent) is -1.

Question: For TATCTGTGCTCTGAGACTCGTA, which sensor-assay potency score (higher = more potent) is on record?
Answer: The sensor-assay potency score (higher = more potent) was -0.405.

Question: With TTTCTTATAAAATCCCTTCTTG as the sequence, how does the sensor-assay potency score (higher = more potent) read?
Answer: The sensor-assay potency score (higher = more potent) was -0.488.

Question: How did the sensor-assay potency score (higher = more potent) turn out when TCGTAGTCAACTTTGTAGCGCT was run?
Answer: Its sensor-assay potency score (higher = more potent) is -0.259.

Question: TAGTCAACTTTGTAGCGCTGGC was tested. Which sensor-assay potency score (higher = more potent) did it give?
Answer: Its sensor-assay potency score (higher = more potent) is -0.23.

Question: TATCTTTGAATGGAGGGGGTGG was tested. Which sensor-assay potency score (higher = more potent) did it give?
Answer: The sensor-assay potency score (higher = more potent) was -0.842.

Question: Which sensor-assay potency score (higher = more potent) does the source give for TTTAGCATGCCCTTTCTTGATG here?
Answer: Its sensor-assay potency score (higher = more potent) is -1.17.

Question: TTCTTGATGATGATTATCTTTG was tested. Which sensor-assay potency score (higher = more potent) did it give?
Answer: Its sensor-assay potency score (higher = more potent) is -1.16.
